Screening results as filed in PubChem BioAssay.
Compounds with a hit are over-represented: about 27% of the library has one in this group of screens.
CYP2C9 activ = CYP2C9 (human) activation; P11712; recombinant CYP2C9, luciferin-H conversion, luminescence; stronger effect = higher value; factor 1 = untreated enzyme, 0 = blocked; activation factor at 5 µM; 96,000 tested, 1.4% active; AID 1024;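 active = activation factor of 2 or more for CYP2C9 at a 5 µM dose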
CYP2C19 inhib = inhibitors of human CYP2C19; AID 778; CYP2C19 Supersomes, luciferin-H EGE luminescence, 30 min; 96,000 tested, 21% active; inhibition, % at 5 µM;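 active = CYP2C19 inhibition above a set limit at 5 µM in the primary screen, cut at about 50% in these data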
Target sequence (P33261 whole entry, looked up): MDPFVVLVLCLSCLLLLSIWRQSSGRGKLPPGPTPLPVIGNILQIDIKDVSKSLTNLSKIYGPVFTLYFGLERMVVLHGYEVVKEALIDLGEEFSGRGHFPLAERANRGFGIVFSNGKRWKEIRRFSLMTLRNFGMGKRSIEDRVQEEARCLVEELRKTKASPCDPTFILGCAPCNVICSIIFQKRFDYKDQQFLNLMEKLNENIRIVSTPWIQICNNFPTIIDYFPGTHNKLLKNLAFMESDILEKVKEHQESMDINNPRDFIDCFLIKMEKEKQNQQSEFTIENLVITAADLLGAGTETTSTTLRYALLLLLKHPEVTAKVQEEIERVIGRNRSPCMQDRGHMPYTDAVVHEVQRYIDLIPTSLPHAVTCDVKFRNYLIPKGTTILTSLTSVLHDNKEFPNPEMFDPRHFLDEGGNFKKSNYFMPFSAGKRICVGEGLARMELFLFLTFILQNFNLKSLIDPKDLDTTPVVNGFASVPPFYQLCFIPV
CYP2C9 inh = blocks human cytochrome P450 2C9 | P11712 | CYP2C9 Supersomes, luciferin-H conversion, luminescence | inhibition, % at 5 µM | 96,000 tested, 20% active | AID 777;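 active = blocking of liver enzyme CYP2C9 beyond about 50% at 5 µM, limit read from the data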
CYP2C19 activ = cytochrome P450 2C19 (human) activation. P33261. activation factor at 5 µM. 96,000 tested, under 10 active. recombinant CYP2C19, luciferin-H EGE luminescence; stronger effect = higher value; 0 = fully inhibited enzyme, 1 = untreated enzyme;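 active = activation factor of at least 2 at 5 µM in the primary screen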
Cav32 inh = inhibitors of human Cav3.2 T-type calcium channel; Cav3.2-expressing cells, Fluo-4 calcium fluorescence FDSS; stronger effect = lower value; AID 449739; O95180; 100,000 tested, 4% active; B-score at 10 µM;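 active = single-dose well whose peak fluorescence ratio is a statistical outlier from its plate by either plate-standardised score or position-corrected B-score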
Hits are given with their value; 0 = inactive; - = not tested or not shown.

SMILES	CYP2C9 activ	CYP2C19 inhib	CYP2C9 inh	CYP2C19 activ	Cav32 inh
COc1ncccc1-c1nnn(-c2ccccc2)n1	-	-	-	-	0
COc1ccc(OC)c(-n2c(SCC(N)=O)nnc2-c2c[nH]c3ccccc23)c1	0	0	58	0	0
CC1CCN(S(=O)(=O)c2ccc(S(=O)(=O)NCC(=O)C(C)(C)C)cc2)CC1	0	0	0	0	0
O=C1c2ccccc2C(=O)N1CC(O)COCc1ccccc1 (stereo not drawn)	0	81.3	0	0	0
O=C(CN1C(=O)CCS(=O)(=O)c2ccccc21)Nc1cccc(Cl)c1	-	-	-	-	0
N#C/C(=C\C1CC2C=CC1C2)c1nc2ccccc2[nH]1 (stereo not drawn)	0	0	0	0	0
COc1cc(C(c2c(C)[nH][nH]c2=O)c2c(C)[nH][nH]c2=O)ccc1OS(=O)(=O)c1ccc(C)cc1	0	85	66	0	0
CC(NC(=O)CSc1nnc(COc2ccccc2)o1)c1ccccc1 (stereo not drawn)	0	82	0	0	0
COc1ccc(CC(CC(=O)O)C(=O)Nc2ccc(OC)cc2)cc1 (stereo not drawn)	0	0	0	0	0
COC(=O)C(NC=O)C(O)(Cc1ccccc1)C(F)(F)F (stereo not drawn)	0	57	0	0	0
O=C(NC1CCCCC1)C(c1ccccc1)N1CCc2ccccc21 (stereo not drawn)	0	0	0	0	-
Cc1ccc(C(=O)Nc2c3c(nn2C(C)(C)C)CS(=O)(=O)C3)cc1C	0	98.8	0	0	0
CC(=O)NC1CC2CCCC(C1)N2C(=O)Nc1ccc(Cl)c(C(F)(F)F)c1 (stereo not drawn)	0	57.8	0	0	0
CCn1c(SCC(=O)Nc2ccc(NC(=O)c3ccco3)cc2)nnc1-c1cccs1	-	-	-	-	0
O=C(NCCc1ccncc1)Nc1cccc(Cl)c1	0	98	98	0	0
Cc1ccccc1OCCCCc1c(C)n[nH]c1C	0	65	50	0	0
CCc1ccc(OCCNC(=O)c2ccc(S(=O)(=O)N(C)C)cc2)cc1	0	0	0	0	0
Clc1ccccc1CN(Cc1ccccc1)C(c1cccs1)c1nnnn1C1CCCC1 (stereo not drawn)	0	0	0	0	0
Cc1cc(N2CCN(c3cccc(C(F)(F)F)c3)CC2)n2nc(C)nc2n1	0	0	0	0	0
COc1cccc(C2CC(c3ccc(F)cc3)Nc3nc(N)nn32)c1 (stereo not drawn)	0	0	0	0	0
CC(C)(C)NC(=O)NC(=O)CSc1ncc(C(F)(F)F)cc1Cl	0	0	0	0	0
CC(=O)NCC(=O)OCC(=O)c1ccc2ccccc2c1	0	0	0	0	0
O=C1COc2ccc(C(=O)CSc3nnc(Cc4cccs4)n3-c3ccccc3)cc2N1	0	0	85	0	-5.4
CC1CCN(C(=O)CSc2nnc(CN3CCOCC3)n2-c2ccccc2)CC1	0	0	0	0	0
Cc1ccc(/C=c2/sc3n(c2=O)CCCN=3)o1	-	-	-	-	0
SMILES	CYP2C9 activ	CYP2C19 inhib	CYP2C9 inh	CYP2C19 activ	Cav32 inh
O=C(CCN1CCc2ccccc2C1)c1ccc2c(c1)OCCO2	0	0	0	0	0
COc1ccccc1NC(=O)Cn1cc(C#N)c2ccccc21	0	0	0	0	0
O=C(c1cnc2n(c1=O)CCS2)N1CCN(c2ccccc2F)CC1	0	0	0	0	0
CCN(CC)CC(C(=O)N(CC)CC)P(=O)(c1ccccc1)c1ccccc1 (stereo not drawn)	0	0	0	0	0
CCCCN1C(=O)C(O)=C(C(C)=O)C1c1ccccc1 (stereo not drawn)	0	0	0	0	0
Cn1c(=O)c2c(nc(NCCCN3CCOCC3)n2Cc2ccc(Cl)cc2Cl)n(C)c1=O	0	0	0	0	-
CCSc1nc(C2CC2)cc(-c2cccs2)c1C#N	0	68.5	0	0	0
Cc1c(C2N3CC4(C)CN2CC(C)(C3)C4=O)c2ccccc2n1C (stereo not drawn)	0	0	0	0	0
COc1ccc(CC(=O)N2CCN(c3ccccn3)CC2)cc1OC	0	52	0	0	0
CC1=C(C(=O)Nc2cc(-c3cccc(F)c3)[nH]n2)C2(CCCCC2)OC1=O	0	52	83	0	0
COC(=O)c1cc(Br)c(=O)n(Cc2ccc(C(=O)O)cc2)c1	0	0	0	0	0
COc1cc(S(=O)(=O)Nc2ncccc2C)c(OC)cc1Cl	0	91	0	0	0
O=c1[nH]cnc2nn(-c3ccccc3)nc12	0	0	0	0	-3.7
Cc1cccc(C)c1OCC(=O)N/N=C/c1ccc2c(c1)OCO2	0	0	0	0	0
Nn1c(SCC(=O)N2CCCc3ccccc32)nnc1-c1ccc(Cl)cc1	0	0	0	0	0
CC1(C)SC(=S)N(Cc2ccc3c(c2)OCO3)C1N(O)C(=O)NC1CCCCC1 (stereo not drawn)	0	0	72	0	0
O=C(CSc1nnc(-c2ccncc2)n1-c1ccc(Cl)cc1)N1CCOCC1	0	98	77	0	0
CCCc1nc2sc3c(c2c(=O)n1N)CCC3	0	74	0	0	-
COCCOC(=O)C1=C(C)N=C2SCCC(=O)N2C1/C=C/c1ccccc1 (stereo not drawn)	0	81.1	92.9	0	0
CCOc1ccc(C2CC(c3cccc(C)c3)n3ncnc3N2)cc1 (stereo not drawn)	0	85	54	0	0
CCCCn1cnc2c([nH]c3ccccc32)c1=O	0	0	0	0	0
CCOC(=O)c1sc2ncn(C(CC)C(=O)OC)c(=O)c2c1C (stereo not drawn)	0	70	96	0	0
CC1(C)CC(CC(=O)O)(c2ccc(Cl)cc2)CCO1 (stereo not drawn)	0	0	0	0	0
N#Cc1nc(COc2ccccc2)oc1N1CCOCC1	0	0	0	0	0
O=C1CCC(=O)N1OCCCOc1ccc2c(c1)CCC2	0	0	0	0	-
SMILES	CYP2C9 activ	CYP2C19 inhib	CYP2C9 inh	CYP2C19 activ	Cav32 inh
COc1ccc(CCCc2nnc(SCC(=O)Nc3ncc(C)s3)o2)cc1	0	0	0	0	0
O=S(=O)(/C=C/c1ccccc1)c1ccccc1	4.1	90.8	0	0	0
COc1ccccc1OCC(=O)Nc1cccc(C(=O)N2CCOCC2)c1	0	0	0	0	0
CCCn1c(SCC(=O)NC2CCCCC2)nnc1-c1ccncc1	0	65	0	0	0
COc1cc(/C=C(/C#N)c2nc3ccccc3[nH]2)ccc1Oc1ncccc1[N+](=O)[O-]	0	62	66	0	0
CCOC(=O)c1c(NC(=O)CSc2nnc(-c3ccco3)o2)sc(C)c1C	0	0	0	0	0
CCS(=O)(=O)c1ccc2oc(SCC(=O)NC34CC5CC(CC(C5)C3)C4)nc2c1	0	0	0	0	-7.2
COc1ccc(S(=O)(=O)Nc2ccc(S(=O)(=O)N3CCCCC3)cc2)cc1C	0	57.5	87.5	0	0
CCOC(=O)c1nn(-c2ccc(F)cc2)c(C)c1C(C)=O	0	99.1	0	0	0
Cc1cc2ccccc2n1CCNC(=O)COc1ccccc1	0	94	0	0	0
COc1ccc(Nc2ncnc3c2cnn3Cc2ccccc2)cc1	0	55.0	0	0	0
CCOc1ccccc1N1CCN(S(=O)(=O)c2ccc3c4c(cccc24)C(=O)N3)CC1	0	90.9	73.4	0	0
COCCn1c(=O)[nH]c2cc(C(=O)NCCN3CCN(c4ccc(OC)cc4)CC3)ccc2c1=O	-	-	-	-	0
